Consider 7 compounds from PubChem BioAssay (NCATS).

The target of experiment [1] is Lysosomal acid glucosylceramidase (Homo sapiens) (UniProt P04062). Briefly: Glucocerebrosidase-p2 (AID 348; in the data active = potency below about 10 µM; also: potency is read from the fitted curve at half-maximal effect). Conditions: purified GBA, blue fluorogenic substrate, 40 min. The method, boiled down:
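Normal human glucocerebrosidase (0.2 nM) with blue fluorogenic substrate (80 uM final) in citrate/phosphate pH 5.9 with 10mM sodium taurocholate, 0.01% tween-20; 40 min RT, NaOH/glycine stop; fluorescence Ex 365/Em 440; AC50 from a titration from 0.6 nM upwards.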

Experiment [2] is described as follows: AP1 Signaling Pathway (AID 357; active = well fitted curve in either direction with a large enough effect, not every such curve was filed as active;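 also: ME-180 reporter cells stimulated with EGF at its EC50 level; % is scaled to controls: 0 for no effect and ±100 for the full control effect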). Conditions: ME-180 AP-1-bla reporter, EGF-induced, beta-lactamase ratio, 5 h; at 7.69 µM (top of the series) unless noted. A digest of the protocol: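 Beta-lactamase reporter under AP-1 response element, ME-180 background. Stimulus: EC50 EGF. Compound exposure 5 h, 37 °C. Detection: CCF4, 2.5 h RT, 460/530 nm. Values: AC50 from titration.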

Experiment [3] addresses Cytochrome P450 1A2 (Homo sapiens) (UniProt P05177). Briefly: p450-cyp1a2 (AID 410). Also: potency is read from the fitted curve at half-maximal effect.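 As to activity change, negative = inhibition: -100% = full effect of reference inhibitor.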 Conditions: recombinant CYP1A2, luciferin-ME demethylation, luminescence; series mostly up to 57 µM. A digest of the protocol:
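O-Demethylation of luciferin 6' methyl ether by human CYP1A2 is monitored as luciferase luminescence. Substrate sits at Km (100uM); enzyme is 20nM. Values are scaled to 57 uM furafylline as maximal inhibition.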

Experiment [4] in a line: Stat Signaling Pathway (AID 446; active = well fitted curve in either direction with a large enough effect, not every such curve was filed as active;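 also: ME-180 cervical cancer cells given 40 pM IL-6 alongside compound; SIE-controlled beta-lactamase reporter measured as 460/530 nm FRET emission ratio; % is scaled to controls: 0 for no effect and ±100 for the full control effect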). Conditions: ME-180 SIE beta-lactamase reporter, IL-6 stimulated, 5 h; at 7.69 µM (top of the series) unless noted. A digest of the protocol: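 Emission at 460 and 530 nm (excitation 405 nm) reports SIE-controlled beta-lactamase in ME-180 cells. Cells received compound with 40 pM IL-6 for 5 hrs at 37 C; data scaled between 300 pM IL-6 and 125 nM JAK-inhibitor controls.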

Experiment [5] concerns the target Glucocorticoid receptor (Homo sapiens) (UniProt P04150). Briefly: GR-EFC Redistribution (AID 451). Also: potency is read from the fitted curve at half-maximal effect. Conditions: CHO-K1 GR-EFC translocation, beta-gal luminescence, 2 h. The method, boiled down:
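CHO-K1 cells stably expressing nuclear-localized β-gal enzyme acceptor and GR fused C-terminally to the enzyme donor fragment; ligand-driven nuclear translocation restores β-gal by complementation. Compounds titrated up to 46 uM final, 2 h at 37 °C; luminescence read.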

Experiment [6] addresses Mitogen-activated protein kinase 10 (Mus musculus) (UniProt Q61831). Put plainly: JNK3 AlphaScreen Assay (AID 530; active = well fitted curve in either direction with a large enough effect, not every such curve was filed as active;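 also: kinase came from lysate of stimulated human HepG2 cells; signal reports phosphorylation of biotinylated GST-cJun 1-79 at Ser73 with 10 µM ATP; % is scaled to controls: 0 for no effect and ±100 for the full control effect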). Conditions: JNK3 lysate, c-Jun phosphorylation; series mostly up to 57.1 µM. The method, boiled down:
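Phosphorylation of biotinylated GST-cJun(1-79) at Ser73 is measured by AlphaScreen proximity luminescence. Enzyme is JNK3 in HepG2 lysates activated with interleukin-1beta and tumor necrosis factor alpha; ATP is 10 uM final.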
(In general: Bead proximity is the source of the signal in Alpha formats.)

Experiment [7] has as its target 3',5'-cyclic-AMP phosphodiesterase 4B (Homo sapiens) (UniProt Q07343). Briefly: qHTS Assay for Inhibitors of PDE-IV (AID 607; active = well fitted activation curve with a large enough effect in the main read-out, with a control signal flat, not every such curve was filed as active; also: % of control where 0% means no effect). Conditions: HEK293 ACTOne CNG channel cells, membrane potential fluorescence; series mostly up to 22.9 µM. A digest of the protocol: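 The readout is membrane depolarisation from a cAMP-sensing CNG channel, detected with a potential dye at ex 535/em 590. Cells were HEK293-derived (endogenous PDE-IV) at 1000 cells/well, titrated up to 22.9 uM final.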
Background: qHTS replaces the single test concentration by a dilution series.

The target of experiment [8] is Cytochrome P450 3A4 (Homo sapiens) (UniProt P08684). Put plainly: qHTS Assay for Activators of Cytochrome P450 3A4 (AID 885; active = well fitted curve in the direction sought with a large enough effect; an effect the other way counts as inactive or inconclusive; also: nearly all actives have a fitted effect of over 65% in size). Conditions: recombinant CYP3A4, Luciferin-PPXE luminescence, 60 min; series mostly up to 57.1 µM. The method, boiled down:
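Activators are scored by enhanced luminescence from CYP3A4 conversion of luciferin-PPXE (25uM, equal to KM) to luciferin, after 60 min at RT with an NADPH-regenerating system.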

A short description of experiment [9]: qHTS Assay for Lipid Storage Modulators (AID 1519). Conditions: Drosophila S3 cells, BODIPY lipid droplet/cell ratio, laser cytometry, cells loaded with oleic acid; for activity change, negative = inhibition: at 57.5 µM (top of the series). A digest of the protocol: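 Cells seeded at 5,000 per well were treated with compounds over a concentration series and loaded with oleic acid (400 uM, as added). Lipid droplet fluorescence (488 nm excitation, 500-530 nm channel) was read by laser-scanning cytometry and normalized to 20 uM Triacsin C.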

Experiment [10] can be described thus: Primary qHTS for small molecule stabilizers of the endoplasmic reticulum resident proteome: Secreted ER Calcium Modulated Protein (SERCaMP) assay (AID 1508630; active = well fitted curve in the direction sought with a large enough effect; an effect the other way counts as inactive or inconclusive; also: % is scaled to controls: 0 for no effect and ±100 for the full control effect). Conditions: SH-SY5Y GLuc-SERCaMP (Gaussia luciferase released on ER calcium loss) secretion, thapsigargin, luminescence; series mostly up to 38.4 µM. The method, boiled down:
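The SH-SY5Y reporter protocol was run at 3 concentrations up to 38.3 uM (primary) or 11 concentrations (follow-up): 16 h compound, 100 nM thapsigargin for 4 h, then extracellular luciferase luminescence.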

The nature of experiment [11]: qHTS Assay for Identification of Small Molecule Agonists for Hypoxia Response Element Signaling Pathway (AID 914; active = well fitted activation curve with a large enough effect in the signal ratio, with a control signal flat, not every such curve was filed as active; the % refers to the signal ratio; also: % of control where 0% means no effect). Conditions: ME-180 (cervical carcinoma) HRE-bla reporter, beta-lactamase ratio, CoCl2, 17 h; activation: stronger effect = higher value. The method, boiled down:
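Read-out: CCF4 FRET ratio of 460nm to 530nm emission (excitation 405nm) after 2.5 hours at room temperature, taken from HRE-bla ME-180 cells that had been exposed to compound and EC50 CoCl2 for 17 hours.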

For experiment [12], the target named is Cytochrome P450 2D6 (Homo sapiens) (UniProt P10635). Briefly: qHTS Assay for Inhibitors and Substrates of Cytochrome P450 2D6 (AID 891; active = well fitted curve in the direction sought with a large enough effect; an effect the other way counts as inactive or inconclusive; also: potency is read from the fitted curve at half-maximal effect; nearly all actives have a fitted effect of over 60% in size). Conditions: recombinant CYP2D6, luciferin-ME EGE luminescence; series mostly up to 57.1 µM. A digest of the protocol: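 Luminescent read-out of luciferin formed by 5 nM human CYP2D6 demethylating 30 uM Luciferin-ME EGE (Km level) over 60 min at room temperature after NADPH regeneration addition. Data normalized to full inhibition by 1.43 uM quinidine.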

In experiment [13] the target is Cytochrome P450 2C19 (Homo sapiens) (UniProt P33261). Put plainly: qHTS Assay for Inhibitors and Substrates of Cytochrome P450 2C19 (AID 899; active = well fitted curve in the direction sought with a large enough effect; an effect the other way counts as inactive or inconclusive; also: potency is read from the fitted curve at half-maximal effect; nearly all actives have a fitted effect of over 60% in size). Conditions: recombinant CYP2C19, luciferin-H EGE luminescence; series mostly up to 57.1 µM. The method, boiled down: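 NADPH-dependent conversion of Luciferin-H EGE (10uM, at KM) by 5nM enzyme in 50mM KPO4, 60 min at 37C following 10 min compound preincubation. Stopped with luciferin detection buffer; luminescence read after 20 min.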

The target in experiment [14] is Cytochrome P450 2C9 (Homo sapiens) (UniProt P11712). Briefly: qHTS Assay for Inhibitors and Substrates of Cytochrome P450 2C9 (AID 883; active = well fitted curve in the direction sought with a large enough effect; an effect the other way counts as inactive or inconclusive; also: potency is read from the fitted curve at half-maximal effect; nearly all actives have a fitted effect of over 60% in size). Conditions: recombinant CYP2C9, luciferin-H luminescence, 60 min; series mostly up to 57.1 µM. A digest of the protocol:
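A luminogenic readout tracked human CYP2C9 (10nM) converting deoxyluciferin (100uM, at KM) in 25mM KPO4 during 60 min at 37C with regenerated NADPH. Values normalized to 57uM sulphaphenazole as complete inhibition.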

Setting [15] is: measured here: cell count channel max response.
[16] abbreviates: measured here: lipid channel max response.

Inconclusive results are not listed. Calls of active or inactive are those of the source. Unless noted, calls follow the shape of the full dose curve.

Sequence of Glucocorticoid receptor (Homo sapiens) (P04150 whole entry, looked up, the tested form may be a part): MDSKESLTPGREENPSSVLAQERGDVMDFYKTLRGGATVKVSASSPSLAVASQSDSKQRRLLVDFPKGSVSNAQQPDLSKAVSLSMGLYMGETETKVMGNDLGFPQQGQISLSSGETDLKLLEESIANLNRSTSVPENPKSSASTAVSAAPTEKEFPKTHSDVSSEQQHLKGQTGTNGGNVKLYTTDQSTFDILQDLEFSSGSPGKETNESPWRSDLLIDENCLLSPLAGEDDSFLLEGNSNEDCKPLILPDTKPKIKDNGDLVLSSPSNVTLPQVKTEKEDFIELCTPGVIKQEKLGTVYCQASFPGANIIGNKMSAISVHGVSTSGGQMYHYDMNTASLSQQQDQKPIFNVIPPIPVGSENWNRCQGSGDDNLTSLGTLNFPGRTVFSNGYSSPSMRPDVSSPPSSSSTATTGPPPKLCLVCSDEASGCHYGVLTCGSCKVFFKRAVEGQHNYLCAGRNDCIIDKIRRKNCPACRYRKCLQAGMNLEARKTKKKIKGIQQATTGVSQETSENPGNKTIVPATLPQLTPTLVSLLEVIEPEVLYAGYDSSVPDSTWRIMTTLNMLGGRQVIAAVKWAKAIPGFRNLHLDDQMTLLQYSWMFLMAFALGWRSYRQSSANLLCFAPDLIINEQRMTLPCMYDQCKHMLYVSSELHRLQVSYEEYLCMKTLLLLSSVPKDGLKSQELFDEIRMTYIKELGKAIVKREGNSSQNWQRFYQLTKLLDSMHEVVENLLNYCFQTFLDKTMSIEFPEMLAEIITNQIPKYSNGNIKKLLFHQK
Sequence of Cytochrome P450 3A4 (Homo sapiens) (P08684 whole entry, looked up): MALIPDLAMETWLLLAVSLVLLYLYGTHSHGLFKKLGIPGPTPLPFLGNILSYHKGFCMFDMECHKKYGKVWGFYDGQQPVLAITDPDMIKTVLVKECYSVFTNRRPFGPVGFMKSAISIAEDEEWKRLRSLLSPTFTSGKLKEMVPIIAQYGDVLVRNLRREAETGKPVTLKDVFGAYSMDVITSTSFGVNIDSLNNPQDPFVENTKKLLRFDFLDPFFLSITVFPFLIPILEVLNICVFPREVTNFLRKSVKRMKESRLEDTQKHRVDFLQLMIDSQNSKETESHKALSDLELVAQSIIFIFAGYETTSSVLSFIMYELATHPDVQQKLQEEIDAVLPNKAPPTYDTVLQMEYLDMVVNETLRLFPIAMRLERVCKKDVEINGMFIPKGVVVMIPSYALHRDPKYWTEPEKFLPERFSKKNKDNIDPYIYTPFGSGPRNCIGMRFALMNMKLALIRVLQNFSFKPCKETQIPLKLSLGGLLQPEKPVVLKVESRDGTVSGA
Sequence of Cytochrome P450 1A2 (Homo sapiens) (P05177 whole entry, looked up): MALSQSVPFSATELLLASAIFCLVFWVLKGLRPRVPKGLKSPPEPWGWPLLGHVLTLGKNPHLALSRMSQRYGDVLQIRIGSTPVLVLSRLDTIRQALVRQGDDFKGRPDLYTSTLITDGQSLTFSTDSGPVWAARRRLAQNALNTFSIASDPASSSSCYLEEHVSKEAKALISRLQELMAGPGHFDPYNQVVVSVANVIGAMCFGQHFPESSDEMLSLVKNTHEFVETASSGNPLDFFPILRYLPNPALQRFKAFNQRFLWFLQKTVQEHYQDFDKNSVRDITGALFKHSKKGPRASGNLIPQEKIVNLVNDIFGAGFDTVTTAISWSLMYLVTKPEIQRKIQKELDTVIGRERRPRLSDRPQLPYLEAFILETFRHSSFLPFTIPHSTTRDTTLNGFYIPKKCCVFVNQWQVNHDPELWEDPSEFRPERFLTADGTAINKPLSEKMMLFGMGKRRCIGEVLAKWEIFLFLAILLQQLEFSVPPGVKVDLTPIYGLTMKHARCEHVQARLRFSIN
Sequence of Lysosomal acid glucosylceramidase (Homo sapiens) (P04062 whole entry, looked up): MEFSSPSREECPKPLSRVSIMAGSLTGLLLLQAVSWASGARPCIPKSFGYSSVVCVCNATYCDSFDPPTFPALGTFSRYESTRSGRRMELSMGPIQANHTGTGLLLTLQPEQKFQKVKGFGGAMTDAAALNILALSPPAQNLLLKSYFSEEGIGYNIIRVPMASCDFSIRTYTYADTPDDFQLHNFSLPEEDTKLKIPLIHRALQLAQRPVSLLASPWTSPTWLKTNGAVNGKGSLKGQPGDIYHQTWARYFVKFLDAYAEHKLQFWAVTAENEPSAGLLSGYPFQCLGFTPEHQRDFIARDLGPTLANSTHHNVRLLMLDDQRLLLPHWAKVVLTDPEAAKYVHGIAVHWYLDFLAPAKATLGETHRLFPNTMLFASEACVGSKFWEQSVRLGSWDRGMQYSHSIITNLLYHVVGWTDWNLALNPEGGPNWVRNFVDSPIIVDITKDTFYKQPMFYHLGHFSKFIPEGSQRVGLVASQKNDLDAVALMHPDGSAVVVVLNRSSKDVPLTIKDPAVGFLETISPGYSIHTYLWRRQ
Sequence of 3',5'-cyclic-AMP phosphodiesterase 4B (Homo sapiens) (Q07343 whole entry, looked up): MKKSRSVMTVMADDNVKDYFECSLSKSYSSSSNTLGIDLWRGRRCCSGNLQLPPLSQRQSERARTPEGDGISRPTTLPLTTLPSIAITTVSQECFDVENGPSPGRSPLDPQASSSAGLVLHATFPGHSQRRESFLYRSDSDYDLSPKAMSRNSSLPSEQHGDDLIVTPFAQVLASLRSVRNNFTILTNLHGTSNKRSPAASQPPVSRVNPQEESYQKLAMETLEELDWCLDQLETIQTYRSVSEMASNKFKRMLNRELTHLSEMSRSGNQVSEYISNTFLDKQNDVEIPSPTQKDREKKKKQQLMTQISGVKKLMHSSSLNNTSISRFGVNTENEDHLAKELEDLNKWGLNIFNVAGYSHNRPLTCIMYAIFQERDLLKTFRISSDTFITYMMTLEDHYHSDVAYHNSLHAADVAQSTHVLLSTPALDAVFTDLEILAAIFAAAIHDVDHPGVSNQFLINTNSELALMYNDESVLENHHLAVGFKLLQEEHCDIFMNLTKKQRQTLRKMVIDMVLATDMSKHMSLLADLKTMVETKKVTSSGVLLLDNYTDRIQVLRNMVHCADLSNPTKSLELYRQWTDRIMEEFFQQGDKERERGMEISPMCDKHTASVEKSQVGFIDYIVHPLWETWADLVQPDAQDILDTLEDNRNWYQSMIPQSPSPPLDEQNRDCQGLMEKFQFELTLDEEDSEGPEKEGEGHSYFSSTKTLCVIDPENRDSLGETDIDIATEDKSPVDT
Sequence of Cytochrome P450 2C19 (Homo sapiens) (P33261 whole entry, looked up): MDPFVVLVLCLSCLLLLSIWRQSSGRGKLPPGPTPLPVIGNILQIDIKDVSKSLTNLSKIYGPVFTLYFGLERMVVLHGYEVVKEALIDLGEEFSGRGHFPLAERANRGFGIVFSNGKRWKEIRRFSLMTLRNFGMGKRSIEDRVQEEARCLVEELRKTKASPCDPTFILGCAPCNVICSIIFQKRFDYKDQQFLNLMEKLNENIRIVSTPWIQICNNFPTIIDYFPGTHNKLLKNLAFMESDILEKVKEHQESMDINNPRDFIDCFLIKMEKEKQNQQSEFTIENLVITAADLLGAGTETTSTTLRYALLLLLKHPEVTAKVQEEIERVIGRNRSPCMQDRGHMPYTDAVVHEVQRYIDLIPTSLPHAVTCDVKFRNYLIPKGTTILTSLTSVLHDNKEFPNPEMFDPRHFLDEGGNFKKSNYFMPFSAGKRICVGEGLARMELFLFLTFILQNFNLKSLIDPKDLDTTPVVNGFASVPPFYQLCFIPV
Sequence of Cytochrome P450 2D6 (Homo sapiens) (P10635 whole entry, looked up): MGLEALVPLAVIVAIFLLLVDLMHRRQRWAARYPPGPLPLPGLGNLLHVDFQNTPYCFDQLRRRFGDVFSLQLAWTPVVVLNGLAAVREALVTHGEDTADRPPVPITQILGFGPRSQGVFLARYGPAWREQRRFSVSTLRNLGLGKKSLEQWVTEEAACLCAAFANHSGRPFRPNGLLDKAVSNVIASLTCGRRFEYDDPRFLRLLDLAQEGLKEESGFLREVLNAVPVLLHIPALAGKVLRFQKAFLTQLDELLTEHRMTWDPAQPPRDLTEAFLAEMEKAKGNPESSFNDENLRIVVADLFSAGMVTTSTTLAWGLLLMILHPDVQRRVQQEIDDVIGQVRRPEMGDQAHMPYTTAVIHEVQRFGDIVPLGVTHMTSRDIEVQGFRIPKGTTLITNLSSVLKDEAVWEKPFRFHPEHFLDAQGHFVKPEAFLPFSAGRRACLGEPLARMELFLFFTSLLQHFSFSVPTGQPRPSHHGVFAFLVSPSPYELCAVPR
Sequence of Cytochrome P450 2C9 (Homo sapiens) (P11712 whole entry, looked up): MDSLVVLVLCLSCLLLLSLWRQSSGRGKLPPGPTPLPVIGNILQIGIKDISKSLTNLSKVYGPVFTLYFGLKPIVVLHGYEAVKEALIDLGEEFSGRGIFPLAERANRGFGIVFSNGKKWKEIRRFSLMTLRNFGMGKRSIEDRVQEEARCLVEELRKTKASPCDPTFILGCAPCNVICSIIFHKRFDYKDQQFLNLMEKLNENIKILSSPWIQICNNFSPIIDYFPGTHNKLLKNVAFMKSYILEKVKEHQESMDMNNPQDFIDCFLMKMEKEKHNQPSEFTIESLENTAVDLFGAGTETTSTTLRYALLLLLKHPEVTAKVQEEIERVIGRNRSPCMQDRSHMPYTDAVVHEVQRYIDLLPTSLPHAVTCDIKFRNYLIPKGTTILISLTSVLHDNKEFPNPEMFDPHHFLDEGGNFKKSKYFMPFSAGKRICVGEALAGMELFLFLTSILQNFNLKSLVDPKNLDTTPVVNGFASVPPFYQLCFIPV

On to `Cn1cccc1C(=O)N1CCC2(CCCN(Cc3ccccc3)C2)CC1`, for which the Potency is > 11.4 µM (inactive) in experiment [1] and > 46 µM (inactive) in experiment [5]. Moreover, the activity change, negative = inhibition in [2] was -4.68% (inactive); in experiment [9] it was 3.59% (inactive). For the same compound, the Potency entry in [3], in [6], in experiment [7] and in experiment [8] was “inactive” each time. Moreover, in experiment [4], the activity, negative = inhibition was -3.12% (inactive). The max response in [9] (setting [15]) turned out to be 2.52%; in [9] (setting [16]), 8.85%. Besides, in experiment [10], the result was inactive.

As to `CN1CC[C@@]2(CCCN(C(=O)c3cc(C(F)(F)F)cc(C(F)(F)F)c3)C2)C1`, the values for the Potency in [1] and in experiment [5] were > 11.4 µM (inactive) and > 46 µM (inactive), respectively. The activity change, negative = inhibition in [2] was -0.328% (inactive); in [9], 1.24% (inactive). In addition, the Potency entry in experiment [3], in experiment [6], in [7] and in experiment [8] was “inactive” throughout. Besides, the activity, negative = inhibition in experiment [4] is 13.1% (inactive). Further, the max response in experiment [9] (setting [15]) was -1.13%; in experiment [9] (setting [16]) it was 2.81%. For the same compound, the result in experiment [10] was inactive.

As for `CC(C)CN1CCCC2(CCN(C(=O)c3cc(C(F)(F)F)cc(C(F)(F)F)c3)CC2)C1`, the Potency in [1] was > 11.4 µM (inactive); in experiment [3], 12.6 µM (active); in experiment [5], > 46 µM (inactive). The activity change, negative = inhibition in experiment [2] is -4.78% (inactive); in experiment [9], 2.29% (inactive). Also, the activity, negative = inhibition in experiment [4] was -8.44% (inactive). The Potency result in experiment [6] and in experiment [8] was “inactive” in each case. Also, the activation in experiment [11] was -20.4% (inactive). Besides, the max response stood at 11.6% in experiment [9] (setting [15]) and 17.9% in [9] (setting [16]). Moreover, the outcome in [10] was inactive.

Regarding `Cc1noc(C)c1C(=O)N1CCC2(CCN(Cc3ccncc3)CC2)CC1`, the Potency in [1] is > 11.4 µM (inactive); in [5] it was > 46 µM (inactive). Besides, the activity change, negative = inhibition in experiment [2] was 5.66% (inactive); in experiment [9] it was 4.47% (inactive). Moreover, the Potency entry in experiment [3], in experiment [6], in experiment [7] and in experiment [8] was “inactive” throughout. Moreover, in [4], the activity, negative = inhibition was -5.26% (inactive). Moreover, in [11], the activation is 14.4% (inactive). In addition, the max response in experiment [9] (setting [15]) was determined as 0.0469%; in experiment [9] (setting [16]), 9.36%. Moreover, the result in [10] was inactive.

`COc1ccccc1CN1CCCC2(CCN(C(=O)c3cccn3C)CC2)C1`: the Potency in [1] was > 11.4 µM (inactive); in experiment [5], > 46 µM (inactive); in experiment [12], 3.16 µM (active). The results for the activity change, negative = inhibition in experiment [2] and in experiment [9] were -2.64% (inactive) and 4.14% (inactive), respectively. Besides, the Potency result in experiment [3], in experiment [6], in experiment [7] and in experiment [8] was “inactive” in each case. The activity, negative = inhibition in [4] was 4.46% (inactive). Moreover, the max response in experiment [9] (setting [15]) turned out to be 21.7%; in [9] (setting [16]), 29.7%. For the same compound, the outcome in experiment [10] was inactive.

For the compound `c1ccc(C(c2ccccc2)N2CCC3(CCNCC3)CC2)cc1`, the Potency was > 11.4 µM (inactive) in experiment [1], > 46 µM (inactive) in [5] and 3.98 µM (active) in experiment [13]. For the same compound, the activity change, negative = inhibition in [2] was -10.6% (inactive); in experiment [9], -5.07% (inactive). For the same compound, the Potency entry in experiment [3], in [6] and in experiment [7] was “inactive” in each case. Also, the activity, negative = inhibition in experiment [4] was 0.474% (inactive). Besides, the max response in experiment [9] (setting [15]) stood at 27.4%; in [9] (setting [16]), 21.5%. Also, the result in [10] was inactive.

In the case of `O=C(Oc1ccccc1)N1CCC2(CC1)CN(c1ccncc1)C2`, the Potency is > 11.4 µM (inactive) in [1], > 46 µM (inactive) in experiment [5], 3.16 µM (active) in experiment [14] and 7.94 µM (active) in experiment [13]. Also, the activity change, negative = inhibition in [2] is -1.8% (inactive); in [9] it was 1.74% (inactive). Further, the Potency entry in experiment [3], in [7] and in experiment [8] was “inactive” each time. For the same compound, the activity, negative = inhibition in [4] is -4.7% (inactive). The values for the max response in experiment [9] (setting [15]) and in experiment [9] (setting [16]) were 0.26% and 4.81%, respectively. Further, the result in experiment [10] was inactive.
